Results from PubChem BioAssay (NCI).
About 83,000 compounds went through this panel and 20% of them were active in at least one assay; those are over-represented in the sample as a whole.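 Plates (96-well) were seeded with cells, treated with compound at one concentration, and incubated for 48 hours before percent growth was determined.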 Calls of active or inactive are those of the source. Rule for the calls: active = growth percent below 10; inactive = the rest.

The compounds below were run on SK-MEL-28 melanoma (assay: NCI-60 one-dose screen, 48 h (100 = growth as untreated, 0 = no growth, -100 = all killed)). Details: 10 µM unless noted.

| SMILES | growth |
| --- | --- |
| CS(=O)(=O)Nc1cc(-c2ccc3ncnc(Nc4ccc5c(cnn5Cc5ccccn5)c4)c3c2)cnc1Cl | 56.1% (inactive) |
| CO[C@H]1/C=C(/C)CCC[C@H](C)[C@H](O)[C@@H](C)C(=O)C(C)(C)[C@@H](O)CC(=O)O[C@@H]1/C(C)=C/c1csc(C)n1 | 39.6% (inactive) |
| COc1ccc2nc3ccc(OC)cc3c(SCCCN)c2c1 | 121% (inactive) |
| CCCCCCCCCCCCCCCC(N)c1ccccc1 (configuration not stated) | 85.3% (inactive) |
| CC1=C(Nc2ccc(N3CCN(C)CC3)cc2)C(=O)c2cncnc2C1=O | 121% (inactive) |
| CN(C)c1ccc(/C=C/C(=O)c2ccc(-n3cc(CN4CCN(c5cc6c(cc5F)c(=O)c(C(=O)O)cn6C5CC5)CC4)nn3)cc2)cc1 | 68% (inactive) |
| CCN(CC)c1nc(SCc2ccccc2Cl)ncc1C | 118% (inactive) |
| CCN1CCN(Cc2cn(CC(=O)Nc3ccc4c(ccn4Cc4ccccc4)c3)nn2)CC1 | 105% (inactive) |
| O=C(O)[C@@H]1c2ccccc2-c2ccccc2[C@H]1C(=O)O | 102% (inactive) |
| O=C1CC(N2C(=O)/C(=C/C(Cl)=C\c3ccc([N+](=O)[O-])cc3)SC2=S)C(=O)N1c1ccc(Cl)cc1 (configuration not stated) | 18.2% (inactive) |
| CCc1ccc(Oc2cn[nH]c2-c2ccc(OCCc3ccc(F)cc3)cc2O)cc1 | 87.3% (inactive) |
| CC1(C)CCC(S(=O)(=O)c2ccc3c(c2)/C(=N\O)c2cc(S(=O)(=O)N4CCC(O)(c5cccc(C(F)(F)F)c5)CC4)ccc2-3)CC1 | -71.7% (active) |
| Cc1cc(Cl)ccc1Nc1nc(C(F)(F)F)ccc1C(=O)N/N=C/c1ccc([N+](=O)[O-])cc1 | 5.64% (active) |
| CCOC(=O)c1[nH]c(=O)c2c(C)nc(-c3ccccc3)cc2c1O | 105% (inactive) |
| Oc1ccc(CN2CCC(N3CCCCC3)CC2)c2cccnc12 | 33.4% (inactive) |
| COc1cccc([C@H]2c3[nH]c4ccccc4c3C[C@H]3C(=O)N(CCCCCCC(=O)NO)CC(=O)N23)c1 | 43% (inactive) |

| SMILES | growth |
| --- | --- |
| C=CC(=O)NCc1ccc(Nc2nccc(-c3ccc(N4CCCC4)c(C#N)c3)n2)cc1 | 45.5% (inactive) |
| CC1=C(C(=O)OC(C)C)C(c2ccc3c(c2)OCO3)NC(=S)N1 (configuration not stated) | 106% (inactive) |
| CCOC(=O)Cn1c(O)c(N=Nc2ccc(S(N)(=O)=O)cc2)c2cc(Br)ccc21 | 85.2% (inactive) |
| O=C(Cn1c2c(c3ccccc31)CCCC2)Nc1ccc(-c2nc3ccccc3s2)cc1 | 103% (inactive) |
| COC(C(=O)[C@@H](O)[C@@H](C)O)[C@@H]1Cc2cc3cc(O[C@H]4C[C@@H](O[C@H]5C[C@@H](O)[C@H](O)C(C)O5)[C@H](O)C(C)O4)c(C)c(O)c3c(O)c2C(=O)[C@H]1O[C@H]1C[C@@H](O[C@H]2C[C@@H](O[C@H]3C[C@@H](O)[C@H](OC)C(C)O3)[C@@H](O)C(C)O2)[C@H](O)C(C)O1 (some centres not stated) | -34.1% (active) |
| CCCCCCCCn1ccc2cc(NC(=O)CN3CCN(c4nc(C)cc(Cl)n4)CC3)ccc21 | 98% (inactive) |
| COc1ccc(/C=N/NC(=O)CCN2c3ccccc3Sc3ccccc32)cc1 | 80.9% (inactive) |
| CNC(=O)c1cc(Oc2ccc3c(c2)sc2nc(-c4cc(OC)c(OC)c(OC)c4)cn23)ccn1 | 63.5% (inactive) |
| CCCCCCNC(=O)Oc1ccc(/C(=C(/C)Cc2ccc(OC)cc2)c2ccc(OCCCN(C)C)cc2)cc1 | -43.5% (active) |
| Cn1ccnc1C(=O)C(=O)Nc1ccc(CC(=O)Nc2ccccc2)cc1 | 107% (inactive) |
| C=CCc1c(O)c(C(=O)/C=C/c2ccc(Cl)cc2)c(OC)c2ccoc12 | 63.5% (inactive) |
| C=C(CNCCc1ccc(O)cc1)[C@@H]1CC[C@]2(CO)CC[C@]3(C)[C@H](CC[C@@H]4[C@@]5(C)CCC(NCCO)C(C)(C)[C@@H]5CC[C@]43C)[C@@H]12 (some centres not stated) | -92.4% (active) |
| CCOC(=O)CNP(=O)(OC[C@@H](Cc1ccccc1)NC(=O)c1cc2ccccc2s1)Oc1ccccc1 (some centres not stated) | 77% (inactive) |
| COc1ccc(OC)c(C(=O)/C=C/c2cc3c(c(OC)c2OC)OCO3)c1 | 89.7% (inactive) |
| C=C(C)[C@@H]1CC[C@]2(C)[C@H](CC=C3[C@@H]4[C@H](C)[C@@H](C)CC[C@]4(CO)CC[C@]32C)[C@@]1(C)CCCN | -35.3% (active) |
| O=C1/C(=C/c2ccc(F)cc2)COc2ccc(O)cc21 | 103% (inactive) |
